Here are results for 46 compounds from PubChem BioAssay AID2685 (National Center for Advancing Translational Sciences (NCATS), 2010).

Among all 320,000 compounds or so, about 2,100 (0.66%) were called active. Roughly 53% stayed inconclusive and do not appear here. The call rests on the fitted dose curve; in most records, active means well fitted inhibition curve with a large enough effect in the signal ratio, with a control signal flat (not every such curve was filed as active); inconclusive means small, poorly fitted or top-dose-only effect, or effect the other way, or a change in a side signal; inactive means flat fitted curve, though single readings scatter; the % refers to the signal ratio. The sample as a whole holds a higher share of actives than the screen did.
Potency means the concentration at half of the fitted maximal effect.

A short description of the assay: qHTS Assay for Lipid Storage Modulators in Drosophila S3 Cells.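 On cell number change: cells counted by Cell Tracker Red CMTPX staining in the red channel.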 On lipid storage change, negative = inhibition: on the % scale 0 is the no-effect control and ±100 the full control effect. Conditions: BODIPY lipid droplet fluorescence, 18-24 h, cells fed with added oleic acid; cell number change: measured here: cell count max response; series mostly up to 46.1 µM. The method, boiled down:
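Drosophila S3 cells got compounds at several concentrations plus oleic acid (400 uM solution). Laser-scanning cytometry with 488 nm excitation read lipid droplets at 500-530 nm and cells at 575-640 nm. Percent activity was relative to 20 uM Triacsin C.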
Turning to `CCCc1cc(=O)oc2cc(C)cc(OCC(=O)NCCCn3ccnc3)c12`, the Potency entry is “inactive” and the cell number change is 0.597%.
As for `Cn1c(N)c(C(=O)COC(=O)c2ccc(Cl)c(S(=O)(=O)N3CCCC3)c2)c(=O)n(C)c1=O`, the Potency entry was “inactive” and the cell number change is 1.25%.
Take `CC(=O)NCCc1ccc(S(=O)(=O)Nc2ccc(C)c(S(=O)(=O)N3CCOCC3)c2)cc1`: the Potency result was “inactive” and the cell number change is -24.8%.
The corresponding values for `Cc1c2ccccc2nc2c(F)c(N(C)C)c(F)c(F)c12` are “inactive” and -4.76%.
As to `O=C(O)c1ccc(NS(=O)(=O)c2ccc(N3CCCC3)c([N+](=O)[O-])c2)cc1`, the Potency entry is “inactive” and the cell number change was 8.51%.
The like results for `COc1nn(CC(=O)N2N=C(C)CC2(O)C(F)F)cc1[N+](=O)[O-]` (stereo not given) were, in that order, “inactive” and 5.87%.
The corresponding values for `COc1ccccc1NC(=O)C1CCCN(c2ncnc3c2nc2n3CCCCC2)C1` (stereo not given) are “inactive” and -12.6%.
Turning to `CCOC(=O)C(C(=O)OCC)N(C#N)c1nc(N(C)C)nc(N(C)C)n1`, the Potency result was “inactive” and the cell number change was 12.4%.
As for `Cc1cccn2c(=O)c3cc(C(=O)NCCc4ccccc4)sc3nc12`, the Potency result is “inactive” and the cell number change was -15.4%.
Turning to `O=C(NCCCCO)c1ccc2c3c(cccc13)CC2`, the Potency result is “inactive” and the cell number change was -6.57%.
For `O=[N+]([O-])c1cccc2c(S(=O)(=O)N3CCCCC3)cccc12`, the Potency entry was “inactive” and the cell number change was -7.14%.
On to `CC(=O)c1cccc(NC(=O)C2CC(=O)N(Cc3ccccc3)C2)c1` (stereo not given), for which the Potency entry was “inactive”.
In the case of `CCc1ccc(C(=O)COC(=O)CNC(=O)CNC(=O)Cc2ccccc2)cc1`, the Potency result was “inactive” and the cell number change came to -4.14%.
Consider `Oc1ccc(-c2nc(-c3ccc(O)c(O)c3)cs2)cc1`, for which the Potency is 0.0116 µM (active) and the cell number change was -11.8%.
In the case of `O=C(NCCCN1CCCCC1)C1CCN(S(=O)(=O)N2CCC3(CC2)OCCO3)CC1`, the Potency entry is “inactive” and the cell number change was -12.2%.
As for `Cc1c(C(=O)OCC(=O)NCc2ccco2)oc2ccccc12`, the Potency result was “inactive” and the cell number change worked out at -15.4%.
As for `O=C(CCN1CCOCC1)N1CCCC(Nc2ccc(F)cc2)C1` (stereo not given), the Potency result is “inactive”.
Regarding `COc1ccc2sc(-c3ccccc3OC)c(C#CCCO)c2c1`, the Potency entry is “inactive” and the cell number change was -1.81%.
The corresponding values for `COc1ccccc1CN1CCCCCC1` are “inactive” and 10.4%.
Take `CC1CC1C(=O)OCC(=O)NCc1ccccc1Cl` (stereo not given): the Potency was 32.6 µM (active) and the cell number change turned out to be -18.4%.
Take `COc1cc(C=O)ccc1OC(=O)c1ccncc1`: the Potency entry is “inactive” and the cell number change was -18.5%.
For the compound `O=C(Nc1ccccn1)c1cc(-n2cnnc2)ccc1Cl`, the Potency result was “inactive” and the cell number change was determined as -4.08%.
Consider `COc1cc2oc3ccccc3c(=O)c2cc1OC`, for which the Potency entry is “inactive” and the cell number change was -9.58%.
The like results for `O=C1/C(=C\c2cccs2)Sc2ccc3ccccc3c21` were, in that order, 16.4 µM (active) and -14.8%.
Turning to `CCNc1oc(/C=C/c2ccc(OCC)cc2)nc1C#N`, the Potency result is “inactive” and the cell number change is -11.4%.
For the compound `COc1ccccc1-[n+]1c(C)cc(/C=C2\Sc3ccccc3N2C)cc1C`, the Potency is 0.082 µM (active) and the cell number change was -16.5%.
Take `Cc1ccc(N=c2sc(C)c(C)n2C)cc1`: the Potency entry is “inactive” and the cell number change was found to be -18.9%.
Take `CCCCCN(C(=O)CCC(=O)OC(C)C(=O)NCc1ccccc1)c1c(N)n(CCCC)c(=O)[nH]c1=O` (stereo not given): the cell number change is -30.3% and the lipid storage change, negative = inhibition is 4.2% [at 0.0737 µM] (inactive).
Regarding `CC1CCN(C(=O)c2ccc3c(c2)NC(=O)/C(=C/c2ccccc2)S3)CC1`, the Potency entry is “inactive” and the cell number change was 3.29%.
For the compound `CN(C)CCCNc1ccc(-c2cc(Nc3cccc(Cl)c3)ncn2)cn1`, the Potency entry was “inactive” and the cell number change is 7.36%.
For `Cc1ccc(N(C)S(=O)(=O)c2c[nH]c3ccc([N+](=O)[O-])cc23)cc1`, the Potency entry is “inactive” and the cell number change was determined as 2.95%.
For the compound `O=C(Nc1ccc(S(=O)(=O)N2CCCCC2)cc1)C1CC1`, the Potency result was “inactive” and the cell number change was 19.3%.
In the case of `CCCCn1c(=O)[nH]c(=O)c2c1nc(-c1ccc(OCC)cc1)n2CC`, the Potency result was “inactive” and the cell number change is -8.47%.
Consider `CCOC(=O)CCn1cc(F)c(=O)n(Cc2ccccc2)c1=O`, for which the Potency entry was “inactive” and the cell number change stood at 12.1%.
Regarding `O=C(Cc1ccccc1)NCC(=O)N/N=C/c1ccc([N+](=O)[O-])s1`, the Potency was 16.4 µM (active) and the cell number change is 17.1%.
Regarding `S=C(Nc1ccc(Cl)cc1)NN1CCOCC1`, the Potency entry is “inactive” and the cell number change was -1.28%.
The corresponding values for `O=C(NN(C(=O)C1CC1)c1nc2ccccc2s1)C1CC1` are “inactive” and 4.43%.
Regarding `COC(=O)c1ccccc1N1CCS(=O)(=O)CC1`, the Potency was 16.4 µM (active) and the cell number change is -18.8%.
The like results for `O=C(Nc1ccc(N2CCOCC2)cc1)c1cccnc1` were, in that order, “inactive” and 3.28%.
As for `CS(=O)(=O)c1ccc2sc(NC(=O)c3cc4ccccc4o3)nc2c1`, the Potency result is “inactive” and the cell number change turned out to be -15.1%.
For the compound `O=S(=O)(NC(=NCCc1ccc(Cl)cc1)c1ccccc1Cl)c1cccs1`, the Potency entry was “inactive” and the cell number change was found to be 1.69%.
Regarding `O=C(CCCCCNC(=O)N1CCn2c1nc1ccccc12)NCc1ccccc1`, the Potency result was “inactive” and the cell number change came to 11.3%.
The like results for `CCOC(=O)/C(=C\c1cccc(O)c1)c1nc2sc(C)c(C)c2c(=O)[nH]1` were, in that order, 20.6 µM (active) and -21.1%.
The corresponding values for `Cc1ccc(OCC(=O)Nc2ccc(N3CCN(S(C)(=O)=O)CC3)cc2)cc1` are “inactive” and 18.1%.
For the compound `O=C(c1ccccc1)N1CCN(C2CCCCCC2)CC1`, the Potency is 25.9 µM (active) and the cell number change is -3.45%.
As to `CCC(=O)Nc1ccc(S(=O)(=O)Nc2c(NC)c3ccccc3oc2=O)cc1`, the Potency is 18.4 µM (active) and the cell number change is 8.07%.
